Test [1] is described as follows: resazurin metabolic signal in HepG2 cells – cell-based, resazurin fluorescence, 24 h, PK04 Diversity Set, profiling panel (AID 1172). Conditions: HepG2 viability, higher = more signal. In general terms: Resazurin is reduced to fluorescent resorufin, in cell work by metabolically active cells.
A short description of test [2]: budding yeast growth changes without added modifier – OD600, strain BY4716, 24 h, basal condition, primary screen (AID 1173). Conditions: S. cerevisiae BY4716 growth, OD600, 24 h; higher = more signal, called active from +8 up or from −8 down.
Test [3] is described as follows: viability profiling in MM1S myeloma cells – cell-based, resazurin fluorescence, basal, 24 h, PK04 Diversity Set, profiling panel (AID 1174).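 Further: MM1S multiple myeloma cell line.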 The following applies: higher = more signal, called active from +8 up or from −8 down.
Test [4] deals with Dihydroorotate dehydrogenase (quinone), mitochondrial (Plasmodium falciparum (isolate 3D7)) (UniProt Q08210). Nature of the test: inhibition of P. falciparum DHODH – biochemical, C-terminal His tag, absorbance 600 nm, primary screen (AID 1175).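 Further: recombinant parasite enzyme with a five histidine tag at its C terminus.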 The following applies: PfDHODH enzyme, DCIP absorbance 600 nm; higher = more signal, called active from +8 up or from −8 down.
Sequence of Dihydroorotate dehydrogenase (quinone), mitochondrial (Plasmodium falciparum (isolate 3D7)) (Q08210 whole entry, looked up): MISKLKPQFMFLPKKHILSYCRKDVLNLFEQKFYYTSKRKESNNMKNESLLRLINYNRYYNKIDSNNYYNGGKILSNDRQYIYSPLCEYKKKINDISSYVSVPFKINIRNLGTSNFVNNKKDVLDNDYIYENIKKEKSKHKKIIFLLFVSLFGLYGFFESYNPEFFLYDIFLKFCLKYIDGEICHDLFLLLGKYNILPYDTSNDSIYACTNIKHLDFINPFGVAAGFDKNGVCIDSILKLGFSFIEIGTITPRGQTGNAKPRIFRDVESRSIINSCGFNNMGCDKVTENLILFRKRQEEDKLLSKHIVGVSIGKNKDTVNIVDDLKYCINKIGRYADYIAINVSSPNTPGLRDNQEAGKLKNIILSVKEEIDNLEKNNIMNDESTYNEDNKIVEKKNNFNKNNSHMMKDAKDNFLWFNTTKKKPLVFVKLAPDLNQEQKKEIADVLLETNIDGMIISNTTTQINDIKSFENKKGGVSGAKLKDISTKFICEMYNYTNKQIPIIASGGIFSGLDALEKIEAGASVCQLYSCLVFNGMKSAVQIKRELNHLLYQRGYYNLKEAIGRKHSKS
Test [5] in a line: inhibition of PAO1 biofilm formation – strain PAO1, LB-PBS medium, absorbance 600 nm, primary screen (AID 1176). The following applies: P. aeruginosa PAO1 growth/biofilm, A600, 12 h; higher = more signal.
Test [6] can be described thus: growth modulation of vineyard yeast isolate – strain RM11-1a, OD600, basal, 24 h, primary screen (AID 1177).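 Further: cultures grown under basal conditions with no added stressor.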 Conditions: S. cerevisiae RM11-1a growth, OD600, 24 h; higher = more signal, called active from +8 up or from −8 down.
The nature of test [7]: growth of efflux-deficient E. coli DRC39 – strain DRC39, OD650, 24 h, E. coli filamentation inducers, primary screen (AID 1178).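 Further: growth measured as culture turbidity by optical density at 650 nm.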 The following applies: E. coli DRC39 acrAB, higher = more signal, called active from +8 up or from −8 down.
A short description of test [8]: growth of efflux-deficient E. coli DRC39 – strain DRC39, OD650, 48 h, E. coli filamentation inducers, primary screen (AID 1179).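 Further: screen aims at cell division blockers that make cells filament.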 Conditions: E. coli DRC39 delta-acrAB growth, higher = more signal, called active from +8 up or from −8 down.
Test [9] can be described thus: viability profiling in RPMI8226 myeloma cells – cell-based, resazurin fluorescence, basal, 24 h, PK04 Diversity Set, profiling panel (AID 1180).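 Further: RPMI8826 multiple myeloma cell line at 5000 cells per well.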 The following applies: higher = more signal.
The target of test [10] is E3 ubiquitin-protein ligase XIAP (Homo sapiens) (UniProt P98170). Nature of the test: small molecules binding XIAP protein – biophysical, small-molecule microarray, fluorescence 635 nm, primary screen (AID 1181).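 Further: score merges 667 nm emission and signal to noise over triplicate slides.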 The following applies: higher = more signal.
Sequence of E3 ubiquitin-protein ligase XIAP (Homo sapiens) (P98170 whole entry, looked up, the tested form may be a part): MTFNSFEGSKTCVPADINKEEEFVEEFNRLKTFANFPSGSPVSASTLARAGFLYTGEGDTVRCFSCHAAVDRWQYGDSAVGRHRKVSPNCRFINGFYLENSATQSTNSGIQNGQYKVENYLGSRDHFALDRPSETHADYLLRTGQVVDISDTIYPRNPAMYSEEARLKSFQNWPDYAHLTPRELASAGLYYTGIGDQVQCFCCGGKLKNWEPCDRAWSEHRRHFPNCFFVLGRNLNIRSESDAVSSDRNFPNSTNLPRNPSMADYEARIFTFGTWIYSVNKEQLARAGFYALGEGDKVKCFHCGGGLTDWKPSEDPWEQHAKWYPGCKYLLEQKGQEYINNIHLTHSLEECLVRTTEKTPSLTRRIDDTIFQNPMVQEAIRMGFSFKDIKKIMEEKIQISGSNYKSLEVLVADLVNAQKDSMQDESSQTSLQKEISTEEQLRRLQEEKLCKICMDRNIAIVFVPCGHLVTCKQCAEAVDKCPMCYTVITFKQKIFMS
Test [11] concerns XIP peptide (Xip251-270) binding. The test is described as follows: XIP fragment 251-270 binding compounds – biochemical, small-molecule microarray, fluorescence 635/667 nm, 0.1 µg/mL protein, primary screen (AID 1182). Conditions: fluorescent protein binding, 635 nm, higher = more signal, called active from +8 up or from −8 down.
Another test deals with XIP peptide (Xip251-270). Nature of the test: compounds binding XIP fragment 251-270 – biochemical, small-molecule microarray, fluorescence 635/667 nm, 0.5 µg/mL protein, primary screen (AID 1183). The following applies: fluorescence 635 nm, higher = more signal.
Test [12] can be described thus: blood-stage malaria parasite viability loss – strain 3D7, DAPI fluorescence, 100 nL, primary screen (AID 1184).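 Further: parasites grown inside human red blood cells in medium with human serum.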 Conditions: P. falciparum 3D7 growth, 3 d, higher = more signal.
For test [13], the target named is Homeobox protein Hox-A13 (Mus musculus) (UniProt Q62424). Nature of the test: disruptors of Hoxa13 oligonucleotide interaction – biochemical, fluorescence polarization, labeled oligonucleotide, primary screen (AID 1185). Conditions: Hoxa13:DNA binding, 15 min, higher = more signal, called active from +8 up or from −8 down.
Sequence of Homeobox protein Hox-A13 (Mus musculus) (Q62424 whole entry, looked up): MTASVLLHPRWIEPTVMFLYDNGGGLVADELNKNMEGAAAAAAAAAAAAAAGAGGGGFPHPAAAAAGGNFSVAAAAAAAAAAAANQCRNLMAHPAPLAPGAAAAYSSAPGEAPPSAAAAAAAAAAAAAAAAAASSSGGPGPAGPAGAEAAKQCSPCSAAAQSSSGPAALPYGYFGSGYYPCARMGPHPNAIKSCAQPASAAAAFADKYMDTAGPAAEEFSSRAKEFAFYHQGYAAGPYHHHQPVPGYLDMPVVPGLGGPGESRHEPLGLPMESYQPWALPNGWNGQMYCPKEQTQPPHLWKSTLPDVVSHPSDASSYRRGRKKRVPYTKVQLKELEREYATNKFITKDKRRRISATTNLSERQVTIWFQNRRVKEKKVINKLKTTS
Test [14] can be described thus: blockers of DNA damage checkpoint Chk1 activation – imaging, HeLa, hydroxyurea, phospho-Chk1 antibody, percent positive cells, primary screen (AID 1186). Conditions: hydroxyurea-induced phospho-Chk1 immunofluorescence imaging, higher = more signal.
Test [15] can be described thus: blockers of DNA damage checkpoint Chk1 activation – imaging, HeLa, hydroxyurea, phospho-Chk1 nuclear intensity, primary screen (AID 1187). The following applies: hydroxyurea-induced phospho-Chk1 immunofluorescence imaging, higher = more signal.

Where “and” joins values, the source holds several entries; their conditions need not be identical. Equal entries are not always repeated. Calls of active or inactive are those of the source. Unless noted, how the calls were made is not given here.

Consider `O=C(NN=C1C[C@@H](O)[C@@H](O)[C@@H]2[C@@H]3C(=O)N(Cc4ccc5c(c4)OCO5)C(=O)[C@@H]3CC[C@H]12)OCc1ccccc1`, for which the z-score in test [1] is -0.0124; in test [2], 0.0375 (inactive); in [3], -0.203 (inactive); in test [5] it was -0.437 (inactive); in test [6], 0.273 (inactive); in test [7] it was 0.883 (inactive). The z-score was 1.4 (inactive) in test [8], -0.2 in test [9], 0.228 in test [12] and 0.0311 (inactive) in test [13]. In addition, the composite z-score is -1.62 (inactive) in test [4], 0.106 in test [10], 0.974 (inactive) in test [11] and 0.222 in the test with XIP peptide (Xip251-270).
For the molecule `CCCCCN1CC=CC23O[C@@H]4C=CCCOC(=O)C4[C@H]2C(=O)N(C(C)CO)[C@@H]3C1=O` (stereo not given in full), the z-score in test [1] was 1.77 and 0.86; in test [2] it was -0.252 (inactive) and 1 (inactive); in test [3], 1.24 (inactive) and -0.0383 (inactive); in [5], -0.193 (inactive) and 0.0683 (inactive); in [6] it was -0.0686 (inactive) and 0.825 (inactive); in [7] it was 0.213 (inactive) and 0.0972 (inactive). Besides, the z-score in test [8] was -0.123 (inactive) and -0.105 (inactive); in test [9], 1.18 and -0.0579; in test [12], -0.165 and -0.358; in test [13], -5.44 (inactive) and -4.65 (inactive); in test [14], -0.605 (inactive) and 0.667 (inactive); in test [15], 0.0018 (inactive) and 0.28 (inactive). Further, the composite z-score in [4] is -1.97 (inactive) and -0.391 (inactive); in test [10], 0.216 and -0.323; in test [11], 0.79 (inactive) and 0.201 (inactive); with XIP peptide (Xip251-270) it was 0.675 and 0.445.
Take `C=CCN(Cc1ccccc1)C(=O)C1N(C(C)(C)CO)C(=O)C2C(C(=O)O)C3C=CC21O3` (stereo not given): the z-score in [1] was -0.767 and 0.937; in test [2], 0.424 (inactive) and -0.874 (inactive); in test [3], -0.796 (inactive) and 0.0609 (inactive); in [5], -0.112 (inactive) and -0.193 (inactive); in [6], -1.32 (inactive) and -0.417 (inactive); in test [7] it was -0.0429 (inactive) and 0.296 (inactive). Further, the z-score in [8] is -0.0639 (inactive) and 0.0039 (inactive); in test [9], -0.699 and 0.447; in [12] it was 0.379 and -0.247; in test [13], -0.255 (inactive) and -0.187 (inactive); in test [14], -0.401 (inactive) and -0.113 (inactive); in [15] it was -0.326 (inactive) and -0.297 (inactive). For the same molecule, the composite z-score is 1.25 (inactive) and 0.316 (inactive) in test [4]; 0.0322 and -0.328 in [10]; 0.102 (inactive) and -0.207 (inactive) in test [11]; 0.234 and -0.526 in the test on XIP peptide (Xip251-270).
With `C=CCN(C(=O)C1N(C(C)(C)CO)C(=O)C2C(C(=O)O)C3C=CC21O3)c1ccc(OC)cc1` (stereo not given), the z-score was 0.489 and -0.143 in [1]; -0.684 (inactive) and 0.362 (inactive) in test [2]; 1.01 (inactive) and 0.128 (inactive) in test [3]; -0.786 (inactive) in [5]; 0.643 (inactive) and 1.4 (inactive) in [6]; 1.33 (inactive) and 0.347 (inactive) in test [7]. In addition, the z-score in [8] is 1.09 (inactive) and 0.546 (inactive); in test [9], 0.592 and -0.39; in [12], -0.445 and 0.004; in test [13] it was -1.43 (inactive) and 0.701 (inactive); in test [14] it was 2.27 (inactive) and 0.407 (inactive); in test [15], 1.44 (inactive) and 0.526 (inactive). Besides, the composite z-score in [4] is 0.2 (inactive) and -2.13 (inactive); in [10], -0.0771 and -0.0663; in test [11], 0.382 (inactive) and -0.0838 (inactive); in the test on XIP peptide (Xip251-270) it was -0.383 and -1.8.
For `COC(=O)C1=C(C)N(Cc2ccccc2)[C@]23O[C@](C(=O)OC)(C(=O)N2[C@@H]1c1ccccc1)[C@@H](C(=O)OC)[C@H]3C(=O)OC`, the z-score in test [1] was 0.348 and -0.761; in test [2], 0.583 (inactive) and -0.704 (inactive); in [3] it was 0.409 (inactive) and -0.59 (inactive); in [5] it was 0.177 (inactive) and 0.241 (inactive); in [6], 1.62 (inactive) and 0.72 (inactive); in test [7], 0.148 (inactive) and 0.72 (inactive). In addition, the z-score in [8] is 0.165 (inactive) and 0.532 (inactive); in test [9], 0.537 and -0.332; in test [12], -0.0831 and 0.255; in test [13], -4.02 (inactive) and -0.38 (inactive). In addition, the composite z-score in test [4] was 0.466 (inactive) and -0.412 (inactive); in [10], -0.17 and -0.219; in [11], 1.4 (inactive) and -0.409 (inactive); in the test on XIP peptide (Xip251-270) it was -0.0215 and 0.118.
As for `COC(=O)C1=C(C)N(Cc2ccccc2)C2=C3C(=O)CCC[C@@H]3[C@@](O)(C(=O)OC)C(=O)N2[C@@H]1c1ccccc1`, the z-score in test [1] was 0.444 and 0.105; in test [2], -2.18 (inactive) and -2.94 (inactive); in test [3], 0.478 (inactive) and 0.111 (inactive); in [5], -0.847 (inactive); in [6] it was -0.387 (inactive) and -0.728 (inactive); in test [7] it was 0.875 (inactive) and 0.548 (inactive). For the same molecule, the z-score in test [8] was 0.37 (inactive) and 0.0908 (inactive); in [9] it was 0.74 and 0.619; in test [12] it was 0.0894 and 0.169; in [13], -0.77 (inactive) and -1.47 (inactive). The composite z-score is -0.13 (inactive) and -0.103 (inactive) in [4]; -0.0601 and -0.0118 in [10]; 0.995 (inactive) and 0.0397 (inactive) in test [11]; 0.135 and -0.554 in the test on XIP peptide (Xip251-270).

The record behind these values is PubChem BioAssay.
